H9c2 TAG inh = triacylglycerol accumulation inhibition | H9c2 cells, Nile Red lipid (TAG) fluorescence; cells loaded with 200 µM oleic acid | inhibition, % at 12.5 µM | 0.66% of 230,000 active | AID 651582;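 active means pattern-corrected inhibition of lipid staining of at least 50% with the nuclear-stain viability signal not falling by more than 50%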;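 further: 0% = DMSO wells and 100% = triacsin C control wells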
GC-A act = GC-A (human) enzyme activation; HEK293 GC-A cells, cGMP TR-FRET, EC30 ANP; 0% at EC30 ANP, 100% saturating ANP; activation, % at 10 µM; 0.14% of 370,000 active; in the data active means activation above about 40%
NPR2 activator = GC-B (human) receptor activation. activation, % at 10 µM. 0.11% of 370,000 active. HEK293-GC-B cells, CNP EC30, cGMP TR-FRET; 0% at EC30 CNP, 100% saturating CNP. AID 1920062;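 active means activation at 10 µM reaching about 35% in either raw or pattern-adjusted values, limit read from the data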
HSV replic up = HSV replication enhancement; HSV replication augmentation in cells, fold increase; maximum fold increase; 0.005% of 220,000 active; AID 1956; in the data active means maximum fold increase above about 1.5; tested in PC3 cells
A1 inh = inhibitors of the anti-apoptotic protein A1, read as caspase activation; MEF A1-2A-BIM cells, Caspase-Glo 3/7 luminescence, 3 h; percent of clofoctol response, vehicle zero; caspase activation, % (test concentration not listed); 0.066% of 330,000 active; AID 2462;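 active means over half of replicate activation scores above 10%, or exactly half above 10 with the replicate mean above 10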
Efflux pump inh = blocks antifungal efflux pumps in multiplex yeast assay; inhibition, % at 10 µM; S. cerevisiae Candida pump triplex, Nile Red efflux; 0.44% of 330,000 active;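 active means plate passing quality check with inhibition over a set limit, or well fluorescence over plate mean plus 4 SD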;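 further: Nile Red retained in pooled yeast measured as flow cytometry median fluorescence; 0% = buffer negative control and 100% = Enniatin B positive control; higher means more Nile Red kept so more efflux inhibition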
Yeast cmpd fluor = flagged as fluorescent in efflux inhibitor counter-screen. fluorescence ratio to DMSO, % at 10 µM. S. cerevisiae AD/pABC3, compound fluorescence, flow cytometry. 4% of 1,700 active. shares compounds with Efflux pump inh;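 active means fluorescence ratio to DMSO above its plate's cutoff, the plate mean ratio plus 5 SD, cut at about 210% in these data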;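 further: unstained yeast with no Nile Red so the signal is compound autofluorescence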
CaMdr1 efflux inh = inhibitors of Candida albicans Mdr1 efflux pump; inhibition, % at 10 µM; S. cerevisiae AD/CaMDR1, Nile Red efflux, flow cytometry; 1% of 1,700 active; shares compounds with Efflux pump inh; in the data active means inhibition above about 26%;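 further: 0% = DMSO vehicle and 100% = reference inhibitor; higher means more Nile Red retained so more efflux inhibition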
Cdr2 pump inh = inhibitors of Candida albicans Cdr2 efflux pump | shares compounds with Efflux pump inh | S. cerevisiae AD/CaCDR2, Nile Red retention, flow cytometry | Nile Red retention ratio vs DMSO, % at 10 µM | 4% of 1,700 active; in the data active means Nile Red retention ratio vs DMSO above about 190%;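 further: higher ratio means more blocking of Cdr2 efflux of the dye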
Cdr1 pump inh = blocks the Candida albicans Cdr1 efflux pump in yeast | shares compounds with Efflux pump inh | S. cerevisiae AD/CaCDR1, Nile Red efflux, flow cytometry | inhibition, % at 10 µM | 1% of 1,700 active | AID 588522;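 active means inhibition above the screen-wide mean plus twice its standard deviation, cut at about 32% in these data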
* hit, by the source's call; i = inactive; ? = inconclusive; . = no result given; + = active, no number. Shown are actives, neighbours in structure and some others; about 1% of the full set was active somewhere.

SMILES	H9c2 TAG inh	GC-A act	NPR2 activator	HSV replic up	A1 inh	Efflux pump inh	Yeast cmpd fluor	CaMdr1 efflux inh	Cdr2 pump inh	Cdr1 pump inh
CCCCC(=O)NC(c1ccco1)c1cc(Cl)c2cccnc2c1O (centres undefined)	-3	-6	3	i	-1	0	.	.	.	.
CCc1cc2c(N=Nc3c(O)[nH]c4ccccc34)ncnc2s1	.	-1	-7	i	1	0	.	.	.	.
Cc1cc(C(=O)O)n(C(C)(C)C)n1	11	0	3	i	0	2.0*	95	0	95	0
COc1ccc(/C=N\NC(=O)c2ccccc2OC)cc1COc1c(F)c(F)c(F)c(F)c1F	-14	-4	2	.	0	9.2*	99	0	101	0
COc1cccc(NC(=O)c2sc(Cl)nc2C)c1	-7	4	6	.	-3	0	.	.	.	.
CC(CN1CCCCC1)C(=O)NNC(=O)C12CC3CC(CC(C3)C1)C2 (centres undefined)	-5	0	-8	i	0	0	.	.	.	.
CCn1c(SCC(=O)NN=Cc2cc(OC)ccc2OC)nnc1-c1ccc(OC)cc1	.	-25	-24	.	.	.	.	.	.	.
CCc1nnc(NC(=O)COc2ccc3ccccc3c2)s1	.	2	-5	.	0	0	114	0	106	0
Cc1ccc(-n2c(-c3ccc(Br)cc3)c[n+]3c2CCc2ccc4cccnc4c2-3)cc1	.	-33	-17	i	0	1.1*	107	0	+	0
CCOc1ccccc1-c1nc2c(C(C)(C)C)nn(C)c2c(=O)[nH]1	.	.	.	i	-1	0	.	.	.	.
O=C(/C=C/c1ccc(Cl)cc1)NCCCN1CCOCC1	17	3	1	.	0	0	.	.	.	.
CCN(CC)c1ccc2c(Cl)c(Br)c(=O)oc2c1	-36	.	.	.	1	8.6*	452*	1	504*	1
CC(=O)NC1CCCCN(Cc2ccc(Cl)cc2)C1=O (centres undefined)	.	1	1	.	.	.	.	.	.	.
Cc1ccccc1C(=O)NC1CCCCN(Cc2ccc(Cl)cc2)C1=O (centres undefined)	.	-2	8	.	.	.	.	.	.	.
CC(NC(=O)CCSCCC(=O)NC(C)c1ccccc1)c1ccccc1 (centres undefined)	0	4	7	i	-1	1.2*	102	0	98	0
CCCSc1nnc(NC(=O)Nc2ccccc2)s1	.	5	5	i	-1	15*	113	0	117	0
CC1CCC(C(C)C)C(OC(=O)Cn2c(-c3ccc(Cl)cc3)[n+](C)c3ccccc32)C1 (centres undefined)	99	-33	-12	i	0	0	.	.	.	.
CCCS(=O)(=O)c1nc(S(=O)(=O)c2ccc(C)cc2)c(NCc2ccco2)s1	.	2	5	.	0	10*	98	0	87	0
CCOC(=O)c1c(O)c2cccc3c2n(c1=O)CC3	-7	3	6	i	0	0	100	0	94	0
O=C(CC1Sc2ccccc2NC1=O)Nc1ccccc1[N+](=O)[O-] (centres undefined)	.	3	1	i	1	18*	100	0	94	0
CN(C)S(=O)(=O)c1ccc(C(=O)OC2CCOC2=O)cc1 (centres undefined)	.	4	-1	.	0	1.5*	107	0	108	0
O=C(CCN1C(=O)c2ccccc2C1=O)Oc1ccc2ccccc2c1	7	-4	-12	i	1	0	.	.	.	.
CC[n+]1ccc(/C=C/c2c[nH]c3ccccc23)cc1	.	-11	-8	.	0	2.3*	217	3	102	0
COc1cc(OC)cc(C(=O)Nc2sc3c(c2C(N)=O)CCC3)c1	.	-3	-6	.	-3	1.4*	107	0	100	0
NC(=S)NNC(=O)[C@@H]1CCCC[C@@H]1C(=O)O	.	.	.	i	1	15*	101	0	104	0
SMILES	H9c2 TAG inh	GC-A act	NPR2 activator	HSV replic up	A1 inh	Efflux pump inh	Yeast cmpd fluor	CaMdr1 efflux inh	Cdr2 pump inh	Cdr1 pump inh
CCOc1ccc(-c2c(C(=O)N/N=C/c3ccc(O)cc3)nnn2-c2nonc2N)cc1	-10	0	3	i	0	0	98	0	101	0
CCSc1cc(N2CCCC2)nc(-c2ccc(C)cc2)n1	.	-6	-6	i	0	0	110	0	104	0
CN(C)c1ccc(/C=N/NC(=O)c2nnn(-c3nonc3N)c2COc2ccc(F)cc2)cc1	2	4	1	i	1	0	91	0	114	0
O=C(O)C1Sc2[nH]c(=O)sc2C2c3cc(Br)ccc3OC(=O)C12 (centres undefined)	-8	0	-2	?	1	1.5*	90	0	102	0
COc1ccc(CC(=O)O/N=C(\N)c2ccc(C)cc2)cc1	-6	5	4	i	-2	0	114	0	117	0
COc1cc(-c2cc(C(=O)Nc3ccc(O)cc3)c3ccccc3n2)cc(OC)c1OC	-12	10	13	i	0	0	102	0	98	0
N#C/C(=C\c1ccc([N+](=O)[O-])o1)c1nc2ccccc2[nH]1	.	31	34	.	1	5.1*	+	4	478*	2
COc1ccc(Br)cc1/C=c1\sc2nc(-c3ccco3)nn2c1=O	3	-6	0	i	-2	1.1*	107	0	109	0
CCCS(=O)(=O)c1c(S(=O)(=O)CCC)c2ccc(C(N)=O)cn2c1C(=O)OC	.	15	14	i	0	0	.	.	.	.
CC1Cc2ccccc2N1S(=O)(=O)c1cccc(C(=O)N2CCN(c3ncccn3)CC2)c1 (centres undefined)	-18	3	8	i	0	0.9*	106	0	103	0
COc1ccc2nc(-c3ccccc3)[nH]c2c1	6	6	0	i	-8	0	.	.	.	.
Cc1ccc(C(C(=O)NC2CCCC2)N(C(=O)CCC(=O)Nc2cc(C)on2)c2ccccc2)cc1 (centres undefined)	9	-3	-3	i	-1	0	110	0	123	0
O=C(CSc1nc2ccccc2c(=O)n1-c1ccc(F)cc1F)Nc1ccc(N2CCOCC2)cc1	.	5	0	i	1	19*	104	0	123	0

Bioassay records: PubChem, several laboratories
